This is part of a sample that, as a whole, favours compounds with a hit. Of some 83,000 tested, about 20% had one in any assay.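 Treatment: one concentration, 48 hours, 96-well format. Scoring: percent growth, with anything below 10 considered active.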 Unmarked numbers belong to inactive results. The source made the active and inactive calls.
What was measured:
Test in all cases: NCI-60 one-dose screen, 48 h (100 = growth as untreated, 0 = no growth, -100 = all killed)
Conditions in all cases: 10 µM unless noted
RPMI-8226 leukemia = test system: RPMI-8226 leukemia
OVCAR-8 ovarian = test system: OVCAR-8 ovarian
OVCAR-5 ovarian = test system: OVCAR-5 ovarian
OVCAR-4 ovarian = test system: OVCAR-4 ovarian
SK-OV-3 ovarian = test system: SK-OV-3 ovarian
IGROV1 ovarian = test system: IGROV1 ovarian
OVCAR-3 ovarian = test system: OVCAR-3 ovarian
HS 578T breast = test system: HS 578T breast
NCI/ADR-RES ovarian = test system: NCI/ADR-RES ovarian
T-47D breast = test system: T-47D breast
BT-549 breast = test system: BT-549 breast
MDA-MB-435 melanoma = test system: MDA-MB-435 melanoma
SW-620 colon = test system: SW-620 colon
HCC-2998 colon = test system: HCC-2998 colon
KM12 colon = test system: KM12 colon
MCF7 breast = test system: MCF7 breast
HCT-116 colon = test system: HCT-116 colon

Compound	growth (RPMI-8226 leukemia)	growth (OVCAR-8 ovarian)	growth (OVCAR-5 ovarian)	growth (OVCAR-4 ovarian)	growth (SK-OV-3 ovarian)	growth (IGROV1 ovarian)	growth (OVCAR-3 ovarian)	growth (HS 578T breast)	growth (NCI/ADR-RES ovarian)	growth (T-47D breast)	growth (BT-549 breast)	growth (MDA-MB-435 melanoma)	growth (SW-620 colon)	growth (HCC-2998 colon)	growth (KM12 colon)	growth (MCF7 breast)	growth (HCT-116 colon)
CC(=O)N1N=C(CCC(=O)c2nc3ccc([N+](=O)[O-])cc3[nH]2)OC1c1ccc(O)cc1 (stereo not given)	120%	105%	104%	109%	75.3%	103%	103%	104%	99.9%	85.5%	101%	105%	102%	98.7%	95.8%		
CCc1c2cc(Cl)ccc2n2cc(Cc3ccccc3)[nH]c(=O)c12	110%	99.1%	93.9%	102%	103%	90.5%	99.2%	87.4%	100%	104%	101%	102%	99.4%	97.1%	98%		
O=C(Nc1ccccc1F)Nc1ccccc1Cl	78.8%	101%	102%	73%	104%		102%	103%	88.9%	72.5%	85.7%	97.4%	96.2%	99.2%	83.5%	90.5%	101%
CCCN1C(=O)CSC1=Nc1ccc2cc3ccc(N=C4SCC(=O)N4CCC)cc3nc2c1	1.65% (active)	37.2%	89.2%	15.3%	74.5%		51%	31.6%	24.5%	12.1%	41.7%	40.5%	70.3%	64.2%	36.7%	16.8%	37%
COc1ccc2c(c1)C(=O)/C(=C/c1ccc(OCC(=O)c3ccc(Cl)cc3)cc1)O2	58.9%	84.9%	105%	78.4%	98.8%		83.7%	115%	98.8%	72.2%	80.5%	92.8%	14.2%	21.2%	104%	104%	30.1%
COC(=O)c1oc2c(C(C)=O)c(OCCN3CCCCC3)ccc2c1C	97.6%	107%	107%	161%	107%	-8.51% (active)		107%	95.5%	129%	130%	80.8%	103%	113%	102%	105%	89.7%
COc1ccc2c(c1)nnn1c3ncccc3c(N=O)c21	-56.2% (active)	-30.3% (active)	-0.558% (active)	9.93% (active)	9.38% (active)		-91.3% (active)	-29.7% (active)	-8.17% (active)	-0.214% (active)	-11.7% (active)	-5.59% (active)	-80.3% (active)	12.6%	5.81% (active)	-58.7% (active)	-86% (active)
NC(CSC(c1ccccc1)(c1ccccc1)c1ccc(F)cc1)C(=O)O (stereo not given)	-25.9% (active)	11.1%	34.9%	48.8%	34.3%		-39.5% (active)		37.5%	30.4%	28.7%	-47.1% (active)	30.1%	4.55% (active)	5.24% (active)	11.7%	-7.69% (active)
CC(=O)c1ccc2c(c1)C1C=CCC1[C@H](c1cc3c(cc1Br)OCO3)N2 (stereo not given in full)	9.1% (active)	16.8%		56.1%	34.2%		8.44% (active)		10.8%	36.2%	44.6%	-27.2% (active)	21.2%	7.12% (active)	17%	14.1%	14.9%
Cn1cnc([N+](=O)[O-])c1N1c2ccncc2Sc2ccncc21	85.8%	83.4%	99.7%	179%	92.2%		92.7%	98.2%	97.1%	86%	113%	110%	95.1%	114%	103%	101%	95.7%
CC1(C)Cc2c(Br)c(Br)c(Br)c(OCC(O)CN3CCN(c4ccccn4)CC3)c2O1 (stereo not given)	52.1%	88.6%	102%	112%	102%	-11.7% (active)		89.2%	75.3%	88.5%	101%	66.8%	85.5%	92.7%	80.7%	67.6%	55.5%
CCC1CN2C(=N1)c1ccccc1-c1cc(Cl)ccc12 (stereo not given)	-9.43% (active)	-5.17% (active)	35.6%	26.6%	29.6%		20.4%	89.1%	21.3%	21.9%	42.5%	25.4%	18.6%	28.5%	16.7%	4.59% (active)	1.68% (active)
CCC(C)Nc1ccc(N)cc1 (stereo not given)	-25.4% (active)		74%	-4.82% (active)	38.5%		-42.9% (active)	78.9%	70.6%	16.2%	31.7%	12.7%	29.9%	28.4%	8.28% (active)	3.94% (active)	-34.8% (active)
CC(=O)N1N=C2N(Cc3ccccc3)C(=O)c3c(sc4c3CCCC4)N2C1c1cn(-c2ccccc2)nc1-c1ccc(Cl)cc1 (stereo not given)	87.9%	100%	101%	115%	88%		101%	93%	100%	80.8%	99.5%	95.4%	103%	112%	98%	92.4%	96.8%
O=C(O)c1cn(C2CC2)c2cc(N3CCN(C(=O)CSc4nc(NS(=O)(=O)c5ccccc5)cc(=O)[nH]4)CC3)c(F)cc2c1=O	82.1%	98.5%		104%	117%	98.3%	83.9%	89.1%	101%	116%	99%	90.1%	99.9%	91.7%	91.6%		
Cc1cc(NCCN(C(C)C)C(C)C)nc(/N=C(\N)Nc2ccc(Cl)c(C(F)(F)F)c2)n1	-65.7% (active)	-79.2% (active)	-55.5% (active)	-68.2% (active)	-82% (active)		-73.6% (active)	-48.5% (active)	-41.1% (active)	-54.3% (active)	-64.6% (active)	-73.9% (active)	-89.7% (active)	-96.7% (active)	-92.6% (active)	-78.4% (active)	-100% (active)
O=C(CNc1cccnc1)Nc1ccc(C(=O)/C=C/c2ccc(Cl)cc2)cc1	21.7%	98.1%	92.7%	87.1%	111%	95.1%	89.8%	82.1%	98%	89.9%	89.7%	68.5%	74.3%	86.2%	69.3%		
CCCOC(=O)c1ccc([N+](=O)[O-])o1	97.5%	109%	99.5%	95.1%	113%	102%	123%		104%	114%	127%	107%	97.2%	121%	101%	94.2%	105%
O=C1CN(CCN2CC(=O)NC(=O)C2)CC(=O)N1	88.1%	103%	93.2%	96.1%	102%		113%	102%	99.9%	99.2%	96.6%	90.4%	118%	112%	99.5%	104%	93.6%
